High-throughput results as filed in PubChem.
An excerpt weighted towards active compounds, which were near 7.1% of everything screened.
Marburg entry: inhibitors of Marburg virus binding or entry into cells; Marburg virus pseudotype entry/binding inhibition, cell-based; Potency, µM (series often up to 49.2 µM), without a hit: at the top dose activity change, negative = inhibition, hits mostly inhibitors; actives 6.5% (n = 18,000); AID 720532
Lassa entry: inhibitors of Lassa virus binding or entry into cells. actives 4.1% (n = 18,000). AID 720533. Lassa virus pseudotyped entry inhibition, cell-based qHTS. Potency, µM (top dose mostly 49.2 µM), without a hit: at the highest dose activity change, negative = inhibition, usual class: inhibitors
* hit, by the source's call; ? = inconclusive; / = not tested or not shown; ! = not confirmed by another sample; [ ] = another dose, or the depositor's remark. Calls come from the whole dose curve; tested in HEK293 cells. % is set by controls: 0 for no effect and ±100 for the full control effect; potency is the fitted concentration of half-maximal effect.

SMILES | Marburg entry | Lassa entry
COc1cccc2c1C(=O)c1c(O)c3c(c(O)c1C2=O)C[C@](O)(C(C)=O)C[C@H]3O[C@@H]1C[C@H](N)[C@H](O)[C@H](C)O1 | ? | 1µM*
CC(=O)[C@]12C[C@@H]3CCN(C(=O)N[C@@H]1c1ccccc1)[C@@]32C | ? | -18%[8.59 µM]
COc1ccc(CN2CCC3(CCC(CNC(=O)C4CCCO4)O3)CC2)c(C)c1C (configuration not stated) | 1.3µM* | -10%
COc1ccc([C@H]2Sc3ccccc3N(CCN(C)C)C(=O)[C@H]2OC(C)=O)cc1 | -15%[17.8 µM] | ?
O=C(O)COCCN1CCN(C(c2ccccc2)c2ccc(Cl)cc2)CC1 (configuration not stated) | 7% | 2%
Cn1cc(C2=C(c3cn(C4CCN(Cc5ccccn5)CC4)c4ccccc34)C(=O)NC2=O)c2ccccc21 | 7.1µM* | ?
O=C(O)c1ccccc1-c1c2ccc(=O)cc-2oc2cc(O)ccc12 | -4% | 11%
CCCCCCCCc1[se]c2ccccc2c1I | 1% | 4%
CN(Cc1cnc2ccccn12)C1CCN(c2cccc(NC(=O)c3cccnc3)c2)CC1 | -14% | -7%
O=C(/C=C/c1ccc(O)cc1)c1cccs1 | 31% | 3%
CC1(C)CC(=O)C2=C(C1)O[C@@]1(CCCCN3C(=O)c4ccccc4C3=O)Cc3c(ccc4ccccc34)[C@H]2O1 | -27%[8.59 µM] | -4%[8.59 µM]
CCN1CCCC1CNC(=O)c1cnn(-c2nccc(-c3ccccc3OC)n2)c1-c1ccco1 (configuration not stated) | ? | -4%
Cc1nc(-c2ccc(OCC(C)C)c(C#N)c2)sc1C(=O)O | ? | 7.9µM*
C1CCC(NC(=NC2C3CC4CC(C3)CC2C4)N2CCOCC2)CC1 (configuration not stated) | 14µM* | ?
Cc1ccc2c(c1)CN(CCNC(=O)c1cc3ccccc3oc1=O)CC(C)O2 (configuration not stated) | -23% | 0%
COc1cc(OC)c2c(-c3cccc(/C=C/c4ccc(F)cc4)c3)cc(=O)oc2c1 | 20% | 3%
C=CCN1CCC2(C)c3cc(O)ccc3CC1C2C (configuration not stated) | ? | 1%
COC(=O)c1ccc(CN2C(=O)[C@@]3(CC(C)=CC[C@@H](COc4ccccc4)O3)c3ccccc32)cc1 | 9%[8.59 µM] | -20%[8.59 µM]
CC1CCC2(OC1)OC1CC3C4CC[C@@H]5CC(O)CC[C@@]5(C)C4CC(=O)[C@]3(C)C1C2C (some centres not stated) | 1% | 6%
CC(C)CON=C1C[C@@H](O)[C@@H](O)[C@@H]2[C@H]3C(=O)N(Cc4ccccc4)C(=O)[C@@H]3CC[C@@H]12 | 1%[8.59 µM] | -10%[8.59 µM]
NC(=O)c1ncn(C2OC(CO)C(O)C2O)c1N (configuration not stated) | 10% | 15%
CC(C)CON=C1C[C@@H](O)[C@@H](O)[C@@H]2[C@H]3C(=O)N(c4ccc(F)cc4F)C(=O)[C@@H]3CC[C@@H]12 | -13%[8.59 µM] | 5%[8.59 µM]
CN1CCCCC1CCN1c2ccccc2Sc2ccc(S(C)=O)cc21 (configuration not stated) | 8.9µM*! | ?
Cc1ccc(O)cc1Nc1ccnc2cc(-c3ccccn3)ccc12 | 14µM* | ?
CC(=O)OC1CCC23C(=O)OC45CCC(C6=CC(=O)OC6)C4(C)CCC2C5CCC3(O)C1 (configuration not stated) | 0.56µM* | 1.3µM*
SMILES | Marburg entry | Lassa entry
CC(NCCc1ccc(O)cc1)C(O)c1ccc(O)cc1 (configuration not stated) | 7% | -23%
O[C@H]1C[C@H](c2ccccc2)N(Cc2cccs2)C[C@H]1n1cc(C2CC2)nn1 | ? | 2%
CC(C)(O)C1O[C@H]2CC[C@@]3(C)[C@@](O)(CC[C@H]4Cc5c([nH]c6ccccc56)[C@@]43C)C2=CC1=O (some centres not stated) | ? | 32µM*!
CCC[C@H]1CN(c2ccc(OC)cc2)C(=O)[C@H]1CC(=O)Nc1ccccc1 | -23% | /
NC1(C(=O)O)CC(C(=O)O)C1 (configuration not stated) | 30% | 2%
COc1cc(-c2c(OC)cccc2OC)cc2c1OCCN(C(=O)CCn1nc(C)cc1C)C2 | -4% | -13%
CC(C)C(=O)N[C@@H]1CCCN1C(=O)C=Cc1ccccc1 | -47%[8.59 µM] | /
C[C@@H](NCCCc1cccc(C(F)(F)F)c1)c1cccc2ccccc12 | 6.3µM* | 16µM*
CN(C)c1ccc(-c2nc(N(C)Cc3ccco3)c3ccccc3n2)cc1 | ? | 29%
CC1=C[C@]2(O[C@H](COc3ccccc3)C1)C(=O)N(C)c1ccccc12 | 144%[8.59 µM] | 95%[8.59 µM]
COc1ccc2ccccc2c1CN1CCC2(CCC(CNC(=O)c3ccccc3)O2)CC1 (configuration not stated) | 13µM* | -11%
CC(=O)OC[C@H]1O[C@H](CCON=C(C)CCN2CCc3nc(-c4ccccc4)c(-c4ccccc4)cc3C2)C=C[C@H]1OC(C)=O | ? | 13%[8.59 µM]
CCOC(=O)C1=C(C)NC(C)=C(C(=O)OC)[C@H]1c1cccc([N+](=O)[O-])c1 | ? | -6%
Clc1ccccc1CNCC1CCC(CNCc2ccccc2Cl)CC1 (configuration not stated) | 6.3µM* | 20µM*
CCN1C(=NCc2ccco2)N[C@@H](c2ccccc2)[C@H](C(=O)OC)[C@H]1C | 13%[8.59 µM] | -22%[8.59 µM]
C/C=C/C/C=C/CCC(=O)[C@H]1O[C@H]1C(N)=O | 16µM* | 16µM*
COc1ccc(-c2nn3ncccc3c2-c2ccnc(Nc3cccc(C(F)(F)F)c3)n2)cc1 | 13µM* | ?
CC(=O)OC1CC[C@]2(C)C(CCC3C2CC[C@]2(C)C(C4=CC(=O)OC4)C(OC(C)=O)CC32O)C1 (some centres not stated) | 0.71µM* | 1.4µM*
COc1cc2c(cc1OC)[C@@H]1O[C@](CCCCN3C(=O)c4ccccc4C3=O)(C2)OC2=C1C(=O)CC(C)(C)C2 | -9%[8.59 µM] | -26%[8.59 µM]
O=C(CCCN1CCC(n2c(=O)[nH]c3ccccc32)CC1)c1ccc(F)cc1 | 9%[17.8 µM] | -18%[17.8 µM]
Nc1ccccc1 | -3% | -10%
OCCNCCCOc1cccc(Cl)c1Cl | 6.3µM* | ?
O=C(C1CCCCC1)N1C[C@@H](O)[C@@H](n2cc(C3CC3)nn2)C[C@@H]1c1ccc(Cl)cc1 | -19% | 11%
COc1ccc(OC[C@H]2CN3[C@H](c4ccc(Br)cc4)[C@H](C)CC[C@H]3C(=O)O2)cc1 | -7%[8.59 µM] | 11%[8.59 µM]
COc1ccccc1-n1cc(C(=O)NCCN2Cc3ccccc3OC(c3ccsc3)C2)cn1 (configuration not stated) | -3% | -12%
SMILES | Marburg entry | Lassa entry
CN(C)CCOc1ccccc1Cc1ccccc1 (tested in a mixture with another compound) | ? | -24%
COc1ccc2cc1Oc1ccc(cc1)CC1c3cc(c(OC)cc3CCN1C)Oc1c(OC)c(OC)c(OC)c3c1C(C2)N(C)CC3 (configuration not stated) | 10µM* | ?
CC(C)Nc1oc(-c2ccccc2)nc1-c1ccc(C(F)(F)F)cc1 | -8%[8.59 µM] | -11%[8.59 µM]
c1ccc2c(c1)Sc1ccccc1N2C[C@@H]1CN2CCC1CC2 | 12% | 3%
COc1cccc([C@@H]2[C@@H](C)CC[C@@H]3C(=O)NC[C@H](O)CN32)c1 | -11%[8.59 µM] | -5%[8.59 µM]
CN1C[C@H](C(=O)N[C@]2(C)O[C@@]3(O)[C@@H]4CCCN4C(=O)[C@H](Cc4ccccc4)N3C2=O)C=C2c3cccc4[nH]cc(c34)C[C@H]21 | -11% | -24%
C[C@@H]1CCC2[C@@H](C)[C@@H](O)O[C@@H]3O[C@@]4(C)CC[C@@H]1[C@@]23OO4 (some centres not stated) | 1.3µM* | 0.63µM*
